In article PMC6212790, “How bacterial xenogeneic silencer rok distinguishes foreign from self DNA in its resident genome” one finds binding signal data, which are given here for 175 sequences.

Whole data set: some 33,000 sequences, median “e-score” near -0.037, cut for the highest 2% near 0.34. Shown is part of a subset that was picked to be rich in the highest values.

The assay has as its target T1, GST-Rok (full length) (Bacillus subtilis subsp. subtilis str. …, UniProt O34857 1-191).
T1 sequence: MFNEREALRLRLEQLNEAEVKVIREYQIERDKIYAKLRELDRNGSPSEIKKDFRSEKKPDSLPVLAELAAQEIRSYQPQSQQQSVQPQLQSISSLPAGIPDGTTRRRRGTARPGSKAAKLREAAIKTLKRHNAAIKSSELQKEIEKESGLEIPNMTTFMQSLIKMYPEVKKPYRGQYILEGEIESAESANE
The assay can be described thus: protein binding microarray; Rok is a gene silencer of Bacillus subtilis; high values mean tight binding. The conditions noted are these: protein: recombinant; tags: GST (pTH5325, pDEST15-Magic modified); dsDNA, one strand shown. Summed up: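 Every oligonucleotide joins a 25-mer constant primer to a 35-mer variable part drawn from a de Bruijn sequence of order 10, so each non-palindromic 8-mer appears at least 32 times and each palindromic 8-mer 16 times. The preference for every 8-mer is reported as a unitless, rank-based enrichment score (E-score). This score spans 0.5 for the most favored 8-mer to −0.5 for the most disfavored.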
Regarding AACTAGCG, the binding signal was determined as 0.241 E-score.

For AACCAGAG, the binding signal is -0.187 E-score. With GTTATTCA, the binding signal was 0.0398 E-score. Under ATAGATTG stands 0.316 E-score; under CTGTCTAA, -0.0397 E-score; under TATTGAAA, 0.0126 E-score. Under ATGTTATA stands 0.35 E-score. With CGTGACCA the figure was -0.0921 E-score. For CTATTTCC, the binding signal is 0.18 E-score.

Consider ACAATTCT, for which the binding signal was 0.149 E-score.

For AGATGTAC, the binding signal was determined as 0.315 E-score. For the sequence AGGAGGAA, the binding signal was -0.159 E-score. Consider CTACTACC, for which the binding signal amounted to 0.303 E-score. Consider AAGTGAGC, for which the binding signal was -0.093 E-score. As for CACTATCA, the binding signal amounted to 0.219 E-score. On to CTACATGC, for which the binding signal was 0.308 E-score.

For AAGTACAG, the binding signal turned out to be 0.272 E-score. With AAAGAACA the figure was -0.199 E-score; with CAGCTGGA, -0.0564 E-score; with AAGCTAAG, -0.0658 E-score. With TCGTAGAA the figure was 0.131 E-score. ATAGTCTA: the binding signal was 0.0771 E-score. Take GAAGCAAC: the binding signal is 0.0226 E-score. With ATATACAT the figure was 0.302 E-score; with CGATATCG, 0.243 E-score. With CTAGTGTC the figure was 0.0749 E-score.

In the case of ATTGGTAG, the binding signal came out at 0.371 E-score. With GTTGATCA the figure was -0.00765 E-score; with ATTTAGTG, 0.166 E-score; with AGTGATAC, 0.231 E-score. With ATTTTCTC the figure was 0.264 E-score. With CTACAGAC the figure was 0.12 E-score; with ATTTTTAA, -0.0198 E-score.

With CACTAAAA, the binding signal is 0.293 E-score. For the sequence TAATGGTA, the binding signal was found to be 0.387 E-score. Under AACCATCC stands -0.0159 E-score; under ATAGGTCA, 0.156 E-score; under CCCGTTCA, -0.154 E-score. With GGCAGTAC the figure was -0.0236 E-score.

Consider AGCCAAAT, for which the binding signal came out at 0.0925 E-score. Under AGCGGTAT stands 0.321 E-score; under AAACTAGT, 0.459 E-score; under GTGGGTAA, 0.142 E-score. With AAACTAGA the figure was 0.355 E-score; with AACTCAGG, 0.0467 E-score. With CAATACTA the figure was 0.261 E-score; with TACCTATA, 0.37 E-score.

As to AGAACATG, the binding signal turned out to be 0.223 E-score. Under GTTAGATA stands 0.241 E-score. For ATTATCTA, the binding signal is 0.412 E-score. Under CGTAATAA stands 0.27 E-score; under CTAAACGA, -0.072 E-score. With ACGTCACA the figure was -0.0872 E-score; with ATTATAGG, 0.285 E-score; with TCTCTGCA, 0.0197 E-score. As to ATAATTTG, the binding signal was determined as 0.284 E-score. With GGAATCTA the figure was 0.363 E-score. With ATAATAAT the figure was 0.372 E-score; with ACGATTCA, -0.00504 E-score. With AATCTTCG the figure was 0.0665 E-score; with AATAGTTG, 0.313 E-score. Regarding ACAAGGAA, the binding signal is -0.0483 E-score. In the case of GGTAGAGA, the binding signal is 0.0752 E-score.

Turning to AAAGTACA, the binding signal came to 0.364 E-score. Consider AGAGACCT, for which the binding signal is -0.154 E-score. With ACGTCAAG the figure was 0.0301 E-score; with AAAGTCGA, -0.0163 E-score; with ATATTCAT, 0.319 E-score. As to AACTATTA, the binding signal was 0.431 E-score. As for AATTAATA, the binding signal came out at 0.256 E-score.

As to GCTACTAC, the binding signal was 0.198 E-score. As to AAGTCTGG, the binding signal stood at -0.0136 E-score. Under CTGGTAAC stands 0.176 E-score; under GAGATATA, 0.157 E-score.

Consider CCCAGGCA, for which the binding signal stood at -0.18 E-score. With GCTATCTA the figure was 0.33 E-score; with TAAGCCGA, -0.0712 E-score; with GCGTACTA, 0.082 E-score. Under ATACCTAT stands 0.333 E-score; under ATAAATAG, 0.322 E-score; under AGCTACTG, 0.294 E-score. With AAGGTTGT the figure was -0.00326 E-score.

As for CAATTACA, the binding signal was 0.189 E-score. Under ACGGTACG stands -0.0886 E-score; under ACGAGTCC, -0.192 E-score. As to CCCTTTTA, the binding signal turned out to be -0.102 E-score.

In the case of CGTAGGTA, the binding signal is 0.347 E-score. Take GGCTAAGA: the binding signal was 0.000408 E-score. With ATATTGTG the figure was 0.172 E-score. Under ATAGTAAT stands 0.392 E-score. With GCCGCTCA the figure was -0.181 E-score.

Turning to ATGTAAAA, the binding signal is 0.295 E-score. Under AAATATGA stands 0.199 E-score. With ATGAAATC the figure was 0.029 E-score; with TACTTCTA, 0.36 E-score; with AGTCAAAA, 0.108 E-score. Under ATTATACG stands 0.381 E-score.

Consider ATTATAAA, for which the binding signal was 0.157 E-score. As to ATGGGCTA, the binding signal was 0.0395 E-score. Under ATGCGGCA stands 0.0193 E-score; under CAAAGCTC, -0.0842 E-score; under GTGCTATA, 0.147 E-score.

For the sequence ATTTCTAA, the binding signal was 0.303 E-score. Take AATACTAC: the binding signal was found to be 0.419 E-score. Under GACGACGC stands 0.0038 E-score. With ACATATTG the figure was 0.148 E-score; with AACTAAAG, -0.0498 E-score. Under CCTATCAC stands 0.0828 E-score; under GACCAGTA, 0.0441 E-score. Regarding ATGGTATG, the binding signal is 0.0823 E-score. With CATATTAA the figure was 0.268 E-score. Turning to ACTATAAT, the binding signal worked out at 0.411 E-score. With GCTGTAAA the figure was 0.151 E-score; with ATTTCTAC, 0.408 E-score. For the sequence ACTAGTCG, the binding signal is 0.292 E-score. Under CCTCTTAC stands -0.169 E-score; under AGTAAATC, 0.262 E-score. Under CGTGGAGA stands 0.119 E-score; under ATAGCTAC, 0.333 E-score.

Consider CATTAGGC, for which the binding signal was determined as -0.146 E-score. For the sequence AAATATCT, the binding signal turned out to be 0.355 E-score. With GTAATTTA the figure was 0.355 E-score. Under GAAGGTTA stands -0.0133 E-score. As to ACTATACT, the binding signal stood at 0.26 E-score. Under AAATTACC stands 0.347 E-score; under GGGAAGTA, 0.17 E-score; under GAGAACAA, -0.119 E-score. Under TGTAGTAA stands 0.349 E-score; under AAGGAGTC, -0.107 E-score; under CCTCTCTA, -0.198 E-score. With CTAGATAA the figure was 0.302 E-score.

As for ACTACCAC, the binding signal came out at 0.347 E-score.

For the sequence CTGACCAC, the binding signal is -0.141 E-score. Under AATATACG stands 0.268 E-score; under AGTACAAA, 0.343 E-score. Under AACAAACA stands 0.0686 E-score. In the case of ACATGCCA, the binding signal was 0.0568 E-score. With TAATATAA the figure was 0.236 E-score. With AACATGTA the figure was 0.285 E-score. As for ACAGTGTC, the binding signal was found to be 0.114 E-score.

For CATTAATA, the binding signal turned out to be 0.171 E-score. As for TCTAGTAA, the binding signal was determined as 0.351 E-score. Under AGTTTCCA stands 0.18 E-score; under ACAAAATA, 0.34 E-score. As for ATACCATA, the binding signal was 0.286 E-score. Under AATCAATG stands 0.0424 E-score.

CACAAATG: the binding signal is -0.0865 E-score. Take AAAGGTTG: the binding signal was -0.0391 E-score. With AATCTAGC the figure was 0.2 E-score; with GGCTTCAA, -0.0517 E-score. Under GGGGTAGA stands 0.011 E-score; under GTTACTAA, 0.283 E-score; under CTTACAAG, -0.114 E-score.

For the sequence CTGGTATA, the binding signal stood at 0.303 E-score. Under AATAACTG stands 0.195 E-score. Regarding GATAGTGA, the binding signal was 0.162 E-score. With AACTGTTC the figure was 0.004 E-score; with GAGGTAGA, 0.296 E-score; with AGAAGATG, 0.193 E-score. With AGTGATAA the figure was 0.145 E-score. Under AACTACGG stands 0.204 E-score; under CATTGTTC, 0.00988 E-score; under ACTATCTC, 0.128 E-score.

In the case of GACAATGA, the binding signal was -0.0569 E-score. With TAACAGTA the figure was 0.355 E-score. Under ATGGTAGA stands 0.444 E-score; under AAACTACC, 0.475 E-score. As for ACTATAGG, the binding signal turned out to be 0.0843 E-score. With AAATATAG the figure was 0.317 E-score; with AACTAAAC, 0.138 E-score; with CAGTTATA, 0.288 E-score. Under CAGTAGTC stands -0.166 E-score; under AAAAAATA, 0.314 E-score; under CACTATTA, 0.268 E-score.

For GTGGCAAC, the binding signal came to -0.17 E-score.
